# An excerpt weighted towards active compounds, which were near 4% of everything screened.
# TRHR ag = agonists of human TRH receptor | activation, % at 2 µM | AID 493084 | 360,000 compounds, 0.18% hits | TRHR cells, calcium flux fluo-8, FDSS agonist mode | P34981; note: 0% is about no effect
# Target sequence (P34981 whole entry, looked up): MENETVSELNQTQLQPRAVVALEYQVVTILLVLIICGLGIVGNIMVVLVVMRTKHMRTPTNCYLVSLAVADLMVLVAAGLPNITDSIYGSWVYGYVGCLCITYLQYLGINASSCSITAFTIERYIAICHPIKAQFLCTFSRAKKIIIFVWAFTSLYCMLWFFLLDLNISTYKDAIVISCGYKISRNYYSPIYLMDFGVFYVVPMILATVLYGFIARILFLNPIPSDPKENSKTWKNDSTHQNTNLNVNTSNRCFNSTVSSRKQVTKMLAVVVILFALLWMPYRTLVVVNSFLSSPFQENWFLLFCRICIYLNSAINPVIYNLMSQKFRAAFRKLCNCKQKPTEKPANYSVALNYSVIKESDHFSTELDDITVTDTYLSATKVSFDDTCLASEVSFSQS
#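 TRHR-expressing cells loaded with fluo-8 calcium dye; 23 nL library compound pin-transferred, kinetic FDSS fluorescence (Ex 480/Em 530) recorded about 180 s for agonist-induced calcium release, before a 10 nM TRH EC20 addition for potentiator mode.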
# TRHR PAM = allosterically enhances the human TRH receptor | P34981 | 360,000 compounds, 0.66% hits | enhancement, % at 2 µM | TRHR cells, fluo-8 calcium fluorescence, EC20 TRH enhancement; in the data active = enhancement above about 30%; note: 0% is about no effect
#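 TRHR-expressing cells loaded with fluo-8 calcium dye were read kinetically (ex 480/em 530) during compound addition, then stimulated with an EC20 of TRH (10 nM final). Enhancement of the Gq-mediated intracellular calcium response was scored.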
# D1 ag = human D1 receptor agonism | P21728 | HEK293 T-REx D1 cells, calcium flux, agonist mode | activation, % at 2 µM | 360,000 compounds, 1% hits | AID 504660; note: 0% is about no effect
#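 Agonism was scored from calcium flux recorded over 180 s (1 read/s) after pintool compound addition, following a 10-cycle baseline. Cells were inducible force-coupled HEK293 TREx D1, plated overnight at 30 C and loaded with no-wash calcium dye.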
# D1 antag = human D1 dopamine receptor antagonism | HEK293 TREx D1 cells, calcium flux, dopamine EC80; active compounds read low | activity change, negative = inhibition, % at 10 µM | 360,000 compounds, 3.2% hits | AID 504652; in the data active = activity change below about -30%; note: % is set by controls: 0 for no effect and ±100 for the full control effect
#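 Inducible Hek293 Trex D1 cells (tetracycline, overnight, 30 C). Calcium dye 30–90 min RT. Antagonist mode: EC80 dopamine added after 180 s compound read.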
# Glioma ERSR ind = induces the endoplasmic reticulum stress response in human glioma cells. 420,000 compounds, 0.02% hits. U87-MG GRP78 promoter luciferase reporter, 16 h. Potency, µM, without a hit: at the top dose activation, actives largely listed as activators. AID 602332; active = well fitted activation curve with a large enough effect; inconclusive = small, poorly fitted or top-dose-only effect; inactive = no such curve, though single readings can be large or run the other way; note: potency is the fitted concentration of half-maximal effect; series mostly up to about 76 µM; % of control where 0% means no effect; nearly all actives have a fitted effect of over 35% in size
#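 Stably transfected U87-MG glioma cells carrying a GRP78-based luciferase sensor; 16 h compound incubation. Luminescence end-point read 10 min after Bright-Glo addition at room temperature.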
# D1 PAM = human D1 dopamine receptor positive modulation. HEK293 TREx D1 cells, calcium flux, dopamine EC20 potentiation. potentiation, % at 10 µM. P21728. 360,000 compounds, 0.036% hits; in the data active = potentiation above about 30%; note: 0% is about no effect
# Active calls of the source: *; ? = inconclusive; nt = no result shown; ! = a repeat was not active. Cut-off read from the data, not from the text of the source, unless noted: active = activation above about 30%; inactive = the rest.
SMILES,TRHR ag,TRHR PAM,D1 ag,D1 antag,Glioma ERSR ind,D1 PAM
COc1ccc(NC(=O)C2C(=O)N(CCO)C3(C)CC2c2ccccc2O3)cc1 (configuration not stated),-0.2,-9.9,0.6,9.7,-4.1%,2.6
CC(C)(CNC(=S)NCCc1ccccc1)CNC(=S)NCCc1ccccc1,0.6,3.8,15.0,-30.1*,-1.7%,-7.4
Cc1c(NC(=O)CN2C(=O)NC(C)(c3ccc(OC(F)F)cc3)C2=O)c(=O)n(-c2ccccc2)n1C (configuration not stated),0.1,-2.8,1.8,-8.0,-0.3%,-5.9
CN(C)/C=C(\C(=O)c1ccccc1)c1nnnn1-c1ccccc1,0.0,-3.8,1.7,1.8,-5.5%,-11.3
Cc1ccc(C(=O)/C=C/c2cn(CC(O)CN3CCOCC3)c3ccccc23)cc1 (configuration not stated),10.1,-1.2,2.2,17.0,2.7%,-11.3
COc1ccc(-n2ncc3c(SCC(=O)N4CCN(c5ccccc5OC)CC4)ncnc32)cc1,0.2,5.3,-2.0,-52.5*,0.8%,-8.4
COc1ccc(C(=O)C2CCCN(Cc3cn[nH]c3-c3ccc(F)cc3)C2)cc1OC (configuration not stated),0.2,10.2,5.5,19.4,-5.7%,3.3
O=C(Nc1nc2ccc(F)cc2s1)c1nc(S(=O)(=O)Cc2ccccc2F)ncc1Cl,0.1,-9.6,-0.2,-34.1*,-10.3%,12.5
Cc1cc(C)c(S(=O)(=O)N2CCN(C(=O)C3COc4ccccc4O3)CC2)c(C)c1 (configuration not stated),0.2,36.4*,1.8,-4.2,-2.8%,-0.2
CCCCn1nc(-c2ccccc2)c2nc3ccccc3nc21,22.3,-1.5,50.8*,-8.4,nt,2.0
Cc1ccccc1NC(=O)CSc1n[nH]c(-c2ccccn2)n1,-0.3,34.8*,3.1,0.9,-7.5%,5.5
Cc1csc(CNc2ncnc3ccc(-c4ccoc4)cc23)c1,-0.6,1.6,11.4,-62.5*!,13.1%,9.7
Cc1ccc(NS(=O)(=O)c2ccc(C(=O)N3CC(C)CC(C)C3)cc2)cc1 (configuration not stated),10.6,-5.9,72.5*,-42.0*,39.8µM*,0.8
COc1ccc(/C=C2\Oc3cc(OC(=O)N4CCOCC4)ccc3C2=O)c(OC)c1,12.4,-1.8,37.4*,-23.4,-0.5%,-7.8
Cc1ccc(-c2onc(C)c2C)cc1S(=O)(=O)NCc1ccc(N(C)C)cc1,-0.6,-2.1,3.9,-31.8*,-2.5%,-5.2
CCOC(=O)c1c(C)[nH]c(C(=O)N/N=C/c2cccc(OC)c2)c1C,-1.4,-6.1,3.9,-20.9,1.7%,-7.3
CCCCSCc1cc(C(=O)O)oc1C(C)(C)C,0.6,-6.8,0.3,nt,4.8%,-7.2
O=C(C1=C[C@@H](c2csc3ccccc23)C[C@@H](OCc2ccc(CO)cc2)O1)N1CCN(Cc2ccccc2)CC1,1.0,30.5*,6.5,-7.1,-2.2%,-4.2
CSc1cccc(NC(=O)c2cc(S(=O)(=O)N3CCc4ccccc43)cn2C)c1,-0.1,-4.7,9.1,-55.6*,-1.2%,0.1
CCC(CC)C(=O)Nc1ccncc1,0.0,1.8,0.4,-46.3*,nt,-6.5
CCOc1cc(C(=O)Nc2ccc(-c3nc4cc(C)ccc4o3)cc2)cc(OCC)c1OCC,1.1,8.9,0.0,4.5,-1.7%,4.0
CCc1cccc(C)c1NC(=O)COC(=O)C1CC(=O)N(CCc2ccc(OC)c(OC)c2)C1 (configuration not stated),0.2,-0.9,0.8,3.8,-0.9%,-7.9
CN1C(=O)c2ccccc2Sc2ccc(NC(=O)NCc3ccccc3Br)cc21,-0.7,-3.5,5.5,4.3,-6.8%,-2.4
O=C(Nc1ccc(OCCO)cc1)c1csc([C@@H]2C[C@H](O)[C@@H](CO)O2)n1,nt,nt,nt,nt,-3.5%,nt
COCc1c(C(=O)Nc2ccc3nc(N4CCOCC4)sc3c2)oc2ccccc12,-0.6,-2.4,5.1,0.1,-5.1%,-5.2
SMILES,TRHR ag,TRHR PAM,D1 ag,D1 antag,Glioma ERSR ind,D1 PAM
CN1C(=O)C(N=Nc2ccccc2C(=O)O)N(C)C1=S (configuration not stated),12.0,0.6,45.9*,2.4,0.8%,3.0
Cc1cccc(NC(=S)NC2CCSc3ccccc32)c1 (configuration not stated),0.6,-11.7,7.6,-33.1*,0.1%,-10.8
C=CCn1c(CCC(=O)O)ccc1-c1ccccc1,0.0,-0.7,2.6,-56.0*,-1.0%,-2.0
COc1cc2nc(CN3CCN(S(=O)(=O)c4c(F)cccc4F)CC3)[nH]c(=O)c2cc1OC,0.0,-1.8,5.1,-32.4*,-1.6%,nt
COc1ccc(NC(=O)C2C(=O)N(C)C3(C)CC2c2ccccc2O3)cc1 (configuration not stated),-0.3,-7.8,0.4,-32.1*,0.3%,-0.2
COc1ccc(C(=O)NC2CC3CCCC(C2)N3Cc2ccccc2)cc1OC (configuration not stated),-0.7,4.8,1.9,-33.0*,-2.2%,-2.4
O=C(Nc1cccc(C(F)(F)F)c1)C(Sc1n[nH]c(=O)[nH]c1=O)c1ccccc1 (configuration not stated),-0.2,-1.1,8.2,-3.5,-4.1%,2.1
CNS(=O)(=O)c1cc(-c2nnc(Nc3ccc(NC(C)=O)cc3)c3ccccc23)ccc1C,0.4,-0.4,0.9,5.8,5.1%,-1.2
CC(=O)Nc1ccc(NC2=C(Cl)C(=O)c3ccccc3C2=O)cc1,-0.3,4.0,4.4,-58.1*,-14.8%,-9.9
CC(=O)N1CCCc2cc(S(=O)(=O)N3CCCC(C(=O)Nc4ccccc4C)C3)ccc21 (configuration not stated),0.0,1.8,1.6,-36.6*,-0.9%,-4.7
Cc1cc(C)nc(Nc2ncc(O)n2-c2ccc(C)c(C)c2)n1,0.0,-1.9,2.1,0.0,-2.9%,10.9
CCCCn1c(NCc2ccccc2O)nc2ccccc21,0.3,-5.2,0.6,-0.7,6.8%,-6.8
CCCCSCCCNC(=O)c1cn(C)c2ccc(S(=O)(=O)N3CCCCCC3)cc2c1=O,-0.2,3.8,-0.6,-0.1,-1.0%,-0.2
Cc1cc(N/C(=N\S(=O)(=O)c2ccc(F)cc2F)c2ccccc2)no1,-0.8,-7.8,-0.3,nt,-2.6%,0.3
CC(C)N(CCC(=O)c1ccc2ccccc2c1)Cc1ccccc1,13.7,-18.5,1.0,-31.5*,-14.5%,-6.9
CC(C)Oc1cccc(C(=O)NC(=S)Nc2ccccc2)c1,-2.2,-5.8,5.0,-35.3*,-0.6%,-3.5
O=C(NC1CCCCC1)C(c1ccccc1F)N(Cc1ccco1)C(=O)c1ccccn1 (configuration not stated),-0.1,-4.1,1.0,1.7,-2.7%,-1.9
COc1ccccc1CNc1nc(-c2cccc(NS(C)(=O)=O)c2)nc2ccccc12,nt,nt,nt,nt,-6.2%,nt
COc1ccc(NCC(=O)N/N=C/c2ccc3c(c2)OCCO3)cc1,0.1,9.0,0.1,-12.1,2.5%,-4.2

# Assay outcomes deposited in PubChem by National Center for Advancing Translational Sciences (NCATS).
